PubChem BioAssay (NCI)
Where “and” joins values, the source holds several entries; their conditions need not be identical. Equal values may be shown once. About 83,000 compounds went through this panel and 20% of them were active in at least one assay; those are over-represented in the sample as a whole.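 Activity criterion: percent growth below 10, measured after cells in 96-well plates were exposed to a single compound concentration for 48 hours.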 Calls of active or inactive are those of the source.

system: NCI-H322M lung; assay: NCI-60 one-dose screen, 48 h (100 = growth as untreated, 0 = no growth, -100 = all killed); details: 10 µM unless noted

SMILES | growth
CCOc1cccc(/C(N)=N/C(N)=N/c2nc3ccccc3s2)c1 | 91% (inactive)
O=C(CCl)Nc1ccc(NC(=O)c2cc(Cl)ccc2O)c(Cl)c1 | 96% (inactive)
Clc1ccc(CSc2nnc(-c3ccc(Cl)cc3)n2-c2ccccc2)cc1 | 92.7% (inactive)
CC(C)(C)OC(=O)NCc1ccc(CNc2c([N+](=O)[O-])cnc3ccccc23)cc1 | 91.6% (inactive)
NS(=O)(=O)c1ccc(Nc2nc(N/N=C/c3ccc4c(c3)OCO4)nc(Nc3ccccc3)n2)cc1 | 61.3% (inactive)
Cc1cc(=O)oc2cc(OCCCOc3ccc(/C=C/C(=O)Nc4ccc(Br)cc4)cc3)ccc12 | 94.9% (inactive)
CNC(=O)c1cc(N2CCc3cc(NC(=O)Nc4ccc(N5CCOCC5)c(C(F)(F)F)c4)ccc32)ccn1 | 56.2% (inactive)

system: HOP-62 NSCLC; assay: as above; details: 10 µM unless noted

SMILES | growth
Cc1ccc2c(n1)C(=O)C(Cl)=C(Nc1ccc(C#N)cc1)C2=O | 115% (inactive)
CC(C)(O)c1cncc(-c2ccc3ncc(C#N)c(N4CCc5cc(F)c(Cl)cc54)c3c2)c1 | 1.17% (active)
O=c1c2ccccc2cc2n1CCN=C2c1ccccc1 | 116% (inactive)
O=C(CN1CCN(c2cc(=O)[nH]c3ccc(F)cc23)CC1)N(c1ccccc1)c1ccccc1 | 102% (inactive)
CCc1cc(OC(=O)N2CCC(N3CCCCC3)CC2)ccc1Nc1cc(-c2ccc(-n3cccn3)cc2)[nH]n1 | 66.3% (inactive)
CCCC/C(=C\c1ccc(O)c(O)c1)C(=O)NC(Cc1ccccc1)C(=O)C(=O)NCCc1ccc(OC)cc1 (configuration not stated) | 98.2% (inactive)
CN(C)c1ccc(-c2cc(-c3c[nH]c4ccccc34)nc(N)c2C#N)cc1 | 33.3% (inactive)
COc1cc(C(=O)c2cc(C(C)=O)c3ccc(C)cn23)cc(OC)c1OC | 52.4% (inactive)
CCOC(=O)c1ccccc1NC1=C(Cl)C(=O)c2nc(C)ccc2C1=O | 102% (inactive)
CN(C)S(=O)(=O)c1ccc(-c2nc(C(Cl)Cl)nc3cc(-c4ccccc4)nn23)cc1 | 70.7% (inactive)
CN1CCN(c2ccc(Nc3nc(NCCCNS(=O)(=O)c4ccc(Cl)cc4)c4sccc4n3)cc2)CC1 | 52.5% (inactive)
O=C1[C@@H]2Cc3c([nH]c4ccccc34)[C@H](c3ccc(Cl)cc3)N2C(=O)CN1C1CCN(Cc2ccccc2)CC1 | 75.7% (inactive)
CN1CCN(CCNc2nc(-c3cccc(NS(=O)(=O)c4cccc5c(N(C)C)cccc45)c3)cs2)CC1 | 82% (inactive)
C#C[C@]1(O)CC[C@H]2[C@@H]3CC=C4c5sc(Nc6ncccc6C)nc5CC[C@]4(C)[C@H]3CC[C@@]21C | 11.9% (inactive)
CC(=O)N(O)CCCCCNC(=O)CCC(=O)N(O)CCCCCNC(=O)CCC(=O)N(O)CCCCCN(CCCCCCCCCC[P+](c1ccccc1)(c1ccccc1)c1ccccc1)CCCCCCCCCC[P+](c1ccccc1)(c1ccccc1)c1ccccc1 | 7.35% (active)
O=C1Nc2ccccc2/C1=N\c1nnc(-c2ccccc2)o1 | 82.6% (inactive)
CCCCCCCCCC(=O)NC(C)(C)C(=O)N1CCC[C@H]1C(=O)N[C@@H](CC(C)C)C(=O)N[C@@](C)(CC)C(=O)N[C@@H](CCC(N)=O)C(=O)N[C@H](CCC(N)=O)C(=O)NC(C)(C)C(=O)NC(C)(C)C(=O)N[C@@H](CCC(N)=O)C(=O)N[C@H](CC(C)C)C(=O)N[C@H](CO)CC(C)C | -70.9% (active) and -64.1% (active)
Fc1cccc(Cl)c1/C=N/Nc1nc(N/N=C/c2c(F)cccc2Cl)nc(N2CCCCC2)n1 | 25.9% (inactive)
Cc1ccc(/C(N)=N/C(N)=N/c2nc3ccccc3s2)cc1 | -42.4% (active)
CCc1cc2c(cc1Cl)nc1c(=O)[nH]c(=O)nc-1n2CCOCC(C)(C)C | 104% (inactive)

SMILES | growth
Cc1csc(/N=C(N)/N=C(\N)c2cccc(Br)c2)n1 | 85.3% (inactive)
Brc1cccc(-c2cc(-c3cnc4c(c3)OCCO4)n[nH]2)c1 | 65% (inactive)
CN(C)CC(=O)Nc1nc(-c2cccc(NS(=O)(=O)c3cccc4c(N(C)C)cccc34)c2)cs1 | 103% (inactive)
O=C(/C=C/c1cc(Cl)ccc1Cl)Nc1ncc(Cc2ccc(Cl)cc2)s1 | 1.25% (active)
Nc1ncc(-c2ccc3ncnc(NCc4ccccc4)c3c2)cn1 | 35.7% (inactive)
Cc1ccc(-c2cc3nc(C(Cl)Cl)nc(-c4ccc(S(=O)(=O)N(C)C)cc4)n3n2)cc1 | 77.9% (inactive)
CCN(CC)CCOc1ccc(C(=C(c2ccccc2)C2CCCC2)c2ccc(OCCN(CC)CC)cc2)cc1 | 50.2% (inactive)
COC(=O)c1cccc(NC2=C(Cl)C(=O)c3nc(C)ccc3C2=O)c1 | 113% (inactive)
COc1cc(/C=N\NC(=O)c2ccc3nc(-c4ccc(Br)cc4)[nH]c3c2)cc(OC)c1OC | 72.6% (inactive)
NC1=NC2(CCCC2)N(c2ccc(S(=O)(=O)Nc3nccs3)cc2)C(N)=N1 | 110% (inactive)
N#C/C(=N\Nc1ccc(F)cc1)C(=O)Nc1cc(-c2ccccc2)nn1-c1ccccc1 | 18.2% (inactive)
Cc1ccc(S(=O)(=O)c2nc(-c3ccc(F)cc3)oc2S(C)(=O)=O)cc1 | 99.8% (inactive)
CC(O)c1cccc(/C(N)=N/C(N)=N/c2nc3ccccc3s2)c1 (configuration not stated) | 98.6% (inactive)
CCOc1cccc(/C(N)=N/C(N)=N/c2nc3ccccc3s2)c1 | -38.7% (active)
O=C(CCl)Nc1ccc(NC(=O)c2cc(Cl)ccc2O)c(Cl)c1 | 101% (inactive)
Clc1ccc(CSc2nnc(-c3ccc(Cl)cc3)n2-c2ccccc2)cc1 | 92.4% (inactive)
CC(C)(C)OC(=O)NCc1ccc(CNc2c([N+](=O)[O-])cnc3ccccc23)cc1 | 58.5% (inactive)
NS(=O)(=O)c1ccc(Nc2nc(N/N=C/c3ccc4c(c3)OCO4)nc(Nc3ccccc3)n2)cc1 | 29% (inactive)
Cc1cc(=O)oc2cc(OCCCOc3ccc(/C=C/C(=O)Nc4ccc(Br)cc4)cc3)ccc12 | 85.2% (inactive)
CNC(=O)c1cc(N2CCc3cc(NC(=O)Nc4ccc(N5CCOCC5)c(C(F)(F)F)c4)ccc32)ccn1 | 12.1% (inactive)
